In PubChem BioAssay AID540308 (The Scripps Research Institute Molecular Screening Center, 2011):
Out of some 360,000 compounds screened, about 3,500 (0.97%) were called active.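 Rule for the calls: active = activation above a per-plate cutoff, the mean activation of sample wells on that plate plus 3 SD (cut at about 8% in these data); inactive = the rest.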 Many of the other results were omitted from the sample, so actives are more common in it than they were.

molecular target: Melanocortin receptor 4 (Homo sapiens) (UniProt P32245); test: activators of MC4R beta-arrestin recruitment – cell-based, luminescence, agonist arm of biased-ligand search, primary screen (AID 540308); conditions: U2OS MC4R beta-arrestin complementation, at 8.9 µM, active compounds read high, percent of melanotan II response, DMSO zero
Sequence (P32245 whole entry, looked up): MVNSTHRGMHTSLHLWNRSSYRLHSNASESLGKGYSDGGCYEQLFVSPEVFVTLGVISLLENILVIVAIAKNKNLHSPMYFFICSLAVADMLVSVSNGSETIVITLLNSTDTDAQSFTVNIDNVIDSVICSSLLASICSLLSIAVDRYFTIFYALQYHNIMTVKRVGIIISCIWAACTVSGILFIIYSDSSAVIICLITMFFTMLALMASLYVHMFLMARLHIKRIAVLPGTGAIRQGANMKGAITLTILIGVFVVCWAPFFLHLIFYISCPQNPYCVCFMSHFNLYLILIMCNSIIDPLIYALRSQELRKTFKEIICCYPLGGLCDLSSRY

| Structure (SMILES) | activation |
| --- | --- |
| CCN1CCC(O)(/C=C/c2ccc(C)cc2)C(C(=O)/C=C/c2ccc(C)cc2)C1 (stereo not drawn) | -1.73% (inactive) |
| COc1ccc2oc(=O)cc(-c3cc4ccccc4o3)c2c1 | 8.24% (active) |
| O=C(Nc1nc(-c2ccc(-c3ccccc3)cc2)cs1)c1cnccn1 | 25.9% (active) |
| Cc1ccc2[nH]cc(CCNC(=O)c3ccc([N+](=O)[O-])cc3)c2c1 | -2.01% (inactive) |
| COc1ccc(CN(Cc2ccc(OC)cc2)C(=O)c2cccs2)cc1 | -3.4% (inactive) |
| Nc1cccc(-c2cncc(N3CCN(Cc4ccccn4)CC3)n2)c1 | -0.96% (inactive) |
| COc1ccccc1CNc1nc(Nc2ccccc2Cl)c2sccc2n1 | 0.15% (inactive) |
| COc1ccc(NC(=O)C2(C)Cc3c(-c4cccc(NC(C)=O)c4)ccnc3O2)cc1OC (stereo not drawn) | -2.08% (inactive) |
| COc1ccccc1C(=O)COC(=O)COc1ccc(C#N)cc1 | -0.25% (inactive) |
| CCc1nc2ccc(C(=O)NCCNC(C)=O)cn2c1N(CC)Cc1cccc(Br)c1 | -0.75% (inactive) |
| COc1cccc(OC)c1C(=O)NC(=S)Nc1ccc(N2CCOCC2)c(Cl)c1 | -1.34% (inactive) |
| CCc1nc2c(OCCOc3ccccc3)cccn2c1N(C=O)Cc1ccc(OC)cc1 | -1.25% (inactive) |
| COC(=O)c1ccc(OCC(=O)NC(C)(C)C)cc1 | -0.44% (inactive) |
| CC(=O)Nc1ccc(OC(=O)COc2ccc(Br)cc2)cc1 | -0.49% (inactive) |
| Cc1noc(C)c1-c1ccc(C(=O)NCc2ccncc2)c2occc12 | -0.03% (inactive) |
| N#CC(=C1CCCC1)c1nc(-c2ccc(Cl)cc2)cs1 | -1.29% (inactive) |
| O=C(O)COc1ccc(/C=N/O)cc1Br | -1.99% (inactive) |
| Cc1ccc(F)c(NC(=O)CCOc2ccccc2C)c1 | -0.86% (inactive) |
| CC1(C(=O)NS(=O)(=O)c2ccccc2)CCN1C(=O)C/C=C/c1ccccc1 (stereo not drawn) | -2.25% (inactive) |
| CCOC(=O)CNC(=O)/C=C/c1c(Cl)cccc1Cl | -0.83% (inactive) |
| CCc1nc2c(OCc3cccc(OC)c3)cccn2c1N(C)C(=O)C(C)C | 1.4% (inactive) |
| COc1ccc(CNC(=O)c2ccc(-c3cccnc3)c3ccoc23)cc1OC | 1.26% (inactive) |
| CCOC(=O)c1nn(-c2ccccc2F)c2nc(Nc3ccccc3)cc(=O)n12 | 10.2% (active) |
| COc1ccccc1CC1(C)C(=O)Nc2ccc(OC(F)(F)F)cc21 (stereo not drawn) | 4.13% (inactive) |

| Structure (SMILES) | activation |
| --- | --- |
| Cc1ccccc1CN1CCC(C(=O)Nc2ccc(Oc3cccnc3)cc2)CC1 | -3.23% (inactive) |
| COc1ccc(-c2coc3c(C(=O)NC(C)C)cccc23)c(C)c1 | 0.44% (inactive) |
| CC(C)(C)C(=O)Nc1ccc(C(=O)N/N=C/c2ccccc2OC(=O)c2ccc(Cl)cc2Cl)cc1 | -0.61% (inactive) |
| CC1(C(=O)NS(=O)(=O)c2ccc(C#N)cc2)CCN1C(=O)c1ccc(C2CCCCC2)cc1 (stereo not drawn) | -2.29% (inactive) |
| CSc1ccc(/C=N\NC(=O)COc2ccc(Cl)cc2Br)cc1 | 36.4% (active) |
| O=C(CCCCCN1C(=O)c2cccc3cccc(c23)C1=O)NCc1ccco1 | 19.2% (active) |
| CC1(C(=O)NS(=O)(=O)c2ccc(C#N)cc2)CCN1C(=O)CC1CCCC1 (stereo not drawn) | -0.26% (inactive) |
| COc1ccc(/C=C/C(=O)c2c(O)cc(OC)cc2OC)cc1 | -0.69% (inactive) |
| O=C(CC(=O)N/N=C\c1cccc(Cl)c1Cl)NCc1ccccc1 | -2.24% (inactive) |
| Cc1ccc(C)c(N2CCN(S(=O)(=O)c3c(C)[nH]c(C)c3C(=O)N3CCCC3)CC2)c1 | -0.89% (inactive) |
| N#Cc1cccc(NC(=O)c2cc(C3CCCCN3C(=O)CCc3ccccc3)on2)c1 (stereo not drawn) | -1.43% (inactive) |
| O=C1N/C(=C/c2cccn2-c2ccccc2)C(=O)N1c1cccc(Cl)c1 | 30.7% (active) |
| CC(=O)Nc1cnc(-c2ccc(O)cc2C)cn1 | -2.1% (inactive) |
| CS(=O)(=O)/C(C#N)=C/c1cccn1S(=O)(=O)c1ccc([N+](=O)[O-])cc1 | -0.77% (inactive) |
| Cc1ccc(S(=O)(=O)NCCC(=O)Nc2cccc(S(N)(=O)=O)c2)cc1C | -1.36% (inactive) |
| O=C(CCN1CCCCC1)N=Nc1c(O)[nH]c2ccccc12 | -1.11% (inactive) |
| CC1(C(=O)NCc2ccc(F)c(F)c2)Cc2c(-c3ccc4c(c3)OCO4)ccnc2O1 (stereo not drawn) | -2.86% (inactive) |
| CC1(C(=O)NCc2ccco2)Cc2c(-c3ccc4c(c3)OCO4)ccnc2O1 (stereo not drawn) | 0.01% (inactive) |
| C[C@H]([C@@H](O)[C@@H](O)[C@@H](C)C(C)(C)C)[C@H]1CC[C@H]2C3CC[C@H]4C[C@H](OS(=O)(=O)O)[C@@H](OS(=O)(=O)O)C[C@]4(C)[C@H]3CC[C@]12C (stereo partly drawn) | 0.15% (inactive) |
| COC(=O)c1c(C)[nH]c(C(=O)/C=C/c2ccc(Cl)cc2)c1C | 30.6% (active) |
| CSc1ncccc1C(=O)Nc1nc2ccc(F)cc2s1 | -1.02% (inactive) |
| COc1cc(NC(=O)c2ccc(-c3csc(C)n3)cc2)c(OC)cc1Cl | 9.13% (active) |
| O=C(Nc1ccc(S(=O)(=O)Nc2nccs2)cc1)c1cc(-c2ccncc2)nc2ccccc12 | 1.73% (inactive) |
| CCCS(=O)(=O)NC(=O)C1(C)CCCN(C(=O)c2cccs2)C1 (stereo not drawn) | -0.48% (inactive) |

| Structure (SMILES) | activation |
| --- | --- |
| CCCCCC(O)c1cccc(OCc2ccc3ccccc3n2)c1 (stereo not drawn) | 8.01% (inactive) |
| CN(C)C(=O)c1cccc(-c2cnc3c(NC=O)cc(-c4ccc(C(=O)N5CCOCC5)cc4)cn23)c1 | 3.87% (inactive) |
| O=C(Nc1ccc(F)cc1)Nc1nnc([C@H]2C[C@H](O)[C@@H](CO)O2)s1 | 0.21% (inactive) |
| COc1ccc(/C=C/C(=O)OCC(=O)NC2CCCCCC2)cc1OC | 0.56% (inactive) |
| Cc1ccc(C)c(N2CCN(S(=O)(=O)c3ccc4c(c3)oc(=O)n4C)CC2)c1 | -1.63% (inactive) |
| O=C(NCCCNC(=O)c1ccccc1Cl)c1cnccn1 | 0.85% (inactive) |
| COc1cc(C(O)c2nc(-c3cccc(C(=O)O)c3)cs2)ccc1F (stereo not drawn) | -1.9% (inactive) |
| CCC(=O)c1ccc(OCC(=O)Nc2ccc(N3CCCCC3)cc2)cc1 | 3.06% (inactive) |
| Cc1ccc(-n2c(SCC(=O)NCCC3=CCCCC3)nc3n[nH]c(C)c3c2=N)cc1Cl | 18.2% (active) |
| NC(c1ccccc1)c1csc(NC(=O)Nc2cccc(C(F)(F)F)c2)n1 (stereo not drawn) | 7.09% (inactive) |
| CC1(C(=O)NCC2CCOCC2)Cc2c(-c3cccc(C(N)=O)c3)ccnc2O1 (stereo not drawn) | 0.47% (inactive) |
| CCOC(=O)c1c(C)[nH]c(C(=O)NCCN2CCOCC2)c1C | -1.01% (inactive) |
| OC[C@@H]1CN(Cc2ccc(F)cc2)C[C@H](n2cnc3c(NC4CCCC4)ncnc32)O1 | -2.29% (inactive) |
| O=C(N/N=C\c1cccnc1)c1cc(-c2ccccc2)nc2c(Cl)cccc12 | -0.85% (inactive) |
| CCOc1ccc(/C=N/NC(=O)C(C)Sc2ccccn2)cc1OCC (stereo not drawn) | 2.39% (inactive) |
| CCn1c(SCC(=O)Nc2cccc(F)c2)nnc1-c1cc2cc(Br)ccc2o1 | 14.9% (active) |
| CC(CNc1ccc([N+](=O)[O-])cc1)NC(=O)c1ccccc1Br (stereo not drawn) | 0.96% (inactive) |
| Cc1ccc(C(=O)Nc2ccc(NC(=O)c3cccs3)cc2)c(C)c1 | 13.3% (active) |
| COCCN(CCOC)S(=O)(=O)c1ccc(C(=O)Nc2nc3c(s2)CCc2ccccc2-3)cc1 | 15.6% (active) |
| Cc1c(C(=O)NCc2ccc(C#N)cc2)sc(=O)n1Cc1ccc(C(=O)N(C)C)cc1 | 1.47% (inactive) |
| COc1ccc(-n2nnnc2-c2nc3ccccc3s2)cc1 | 9.47% (active) |
| Cc1ccc(-c2csc(NC(=O)Cn3[nH]c(=O)c4ccccc4c3=O)n2)cc1 | 16.1% (active) |
| CC(C)c1ccc(Nc2nnc(SCC(=O)c3nnc(-c4ccccc4)o3)s2)cc1 | -0.71% (inactive) |
| Cc1ccc(Sc2ccc(NC(=O)c3ccc(F)cc3)cc2C#N)cc1 | 17% (active) |

| Structure (SMILES) | activation |
| --- | --- |
| O=C(COC(=O)CCCN1C(=O)c2cccc3cccc(c23)C1=O)NC1CCS(=O)(=O)C1 (stereo not drawn) | 0.21% (inactive) |
| O=C(CN1CCCC1)Nc1sc2c(c1C(=O)Nc1ccccc1)CCCC2 | -3.19% (inactive) |
| CCOCc1nnc(NC(=O)CSc2ccc(C)cc2)s1 | -1.16% (inactive) |
| C/C(=N\NC(=O)COc1c(C)cccc1C)c1cccs1 | 12.1% (active) |
| Cc1ccc(/C=C(\C#N)C(=O)Nc2cccc3ncccc23)o1 | 0.31% (inactive) |
| CC1(C(=O)NCc2ccc3c(c2)OCO3)CCN1C(=O)Cc1cccs1 (stereo not drawn) | 0.72% (inactive) |
| Cc1ccc(-n2c(C)cc(/C=C(\C#N)C(=O)NCC3CCCO3)c2C)cc1 (stereo not drawn) | -2.19% (inactive) |
| COc1ccc2ccccc2c1CNc1nnnn1C | -2.85% (inactive) |
| CC(=O)c1ccc(Nc2nc(C(N)c3ccccc3Cl)cs2)cc1 (stereo not drawn) | -0.98% (inactive) |
| CC(=O)N(CN1C(=O)C2CC=CCC2C1=O)c1cccc(Cl)c1 (stereo not drawn) | -0.75% (inactive) |
| COc1ccc(CC(N)c2csc(NC(=O)Cc3ccccc3)n2)cc1 (stereo not drawn) | -0.85% (inactive) |
| COc1ccccc1N1CCN(C(=O)c2cn(-c3ccccc3)nc2-c2cccnc2)CC1 | 0.24% (inactive) |
| CN(C)C(=O)c1cccc(-c2cnc3sc(NCc4ccc5c(c4)OCO5)nn23)c1 | 0.82% (inactive) |
| C=CCn1c(CNC(=O)c2ccco2)nnc1SCC(=O)c1ccc(OC)cc1 | -1.26% (inactive) |
| Cc1ccoc1C(=O)Nc1cccc(Oc2ccccc2)c1 | 0.82% (inactive) |
| S=C(NCCCc1cnc[nH]1)NCCCN(Cc1ccc(Cl)c(Cl)c1)c1ccc(Br)cn1 | 17.5% (active) |
| O=C(CCCn1c(SCC(=O)c2ccc(F)cc2)nc2ccccc2c1=O)NCc1ccco1 | 29.6% (active) |
| O=C(CN1CCN(Cc2ccccc2)CC1)NC(c1ccccc1)c1ccccc1 | 1.85% (inactive) |
| O=C(N/N=C/c1ccc(OC(=O)c2ccccc2Cl)cc1)c1ccc(O)cc1 | 13.4% (active) |
| CC(=O)Nc1cccc(-c2ccnc3c2CC(C)(C(=O)NCc2ccccc2)O3)c1 (stereo not drawn) | -1.6% (inactive) |
| COc1cccc(CNc2nc(NCc3cccs3)nc3ccsc23)c1 | -1.2% (inactive) |
